HepG2 tox = counter-screen for TGF-b inhibitors: cytotoxicity in HepG2 cells. HepG2 CAGA-GFP viability, ATP luminescence, 18 h. Potency, µM (titrated, usually from 46.1 µM), for the others: at the top dose activity change, negative = cytotoxicity, most hits filed as cytotoxic. 0.76% of 410,000 active. AID 588856
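HepG2 CAGA-GFP cells (1000/well, DMEM with 1% FBS) received compound, then TGF-beta at 500 pg/mL final, and were incubated 18 hours at 37 degrees C. Viability was read by CellTiter-Glo luminescence. Media-only wells were set as complete cell-killing and DMSO as no toxicity.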
ATXN2 expr inh = ATXN2 expression inhibition; HEK-293 ATXN2-luciferase reporter, luminescence, 24 h; Potency, µM (titrated, usually from 57 µM), without a hit: top-dose activity change, negative = inhibition, usual class: inhibitors; 0.72% of 360,000 active; AID 1745845; further: on the % scale 0 is the no-effect control and ±100 the full control effect; nearly all actives have a fitted effect of over 55% in size
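qHTS (up to 57 uM final) was run with 24 h compound exposure of reporter cells at 37 °C. Each well was multiplexed: SteadyGlo luminescence measured ATXN2-luciferase expression after a fluorogenic Gly-Phe-AFC viability readout (25 uM final).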
TGFb SMAD3 inh = inhibitors of TGF-b signaling; HepG2 CAGA-GFP TGF-b/SMAD3 reporter, GFP fluorescence, 18 h; TGF-beta stimulated, 500 pg/mL final; Potency, µM (doses to about 46.1 µM), inactives show at the highest dose activity, negative = inhibition, hits mostly inhibitors; 1.2% of 410,000 active; AID 588855; further: on the % scale 0 is the no-effect control and ±100 the full control effect; nearly all actives have a fitted effect of over 65% in size
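GFP signal (ex488/em500-530) from TGF-beta-stimulated HEPG2 CAGA-GFP cells, 500 pg/mL final, 18 h at 37 degrees C in DMEM plus 1% FBS, normalized to unstimulated and DMSO-stimulated controls.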
Gal4-VP16 FLuc = counter-screen for ROR gamma inhibitors: Gal4-VP16 reporter; AID 2546; Drosophila S2 Gal4-VP16 UAS-luciferase, luminescence, 20 h; Potency, µM (doses to about 53.6 µM), for the others: at the highest dose activity, negative = inhibition, hits mostly inhibitors; 3.5% of 310,000 active;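 further: Gal4-VP16 expression switched on by copper sulfate through the metallothionein promoter; on the % scale 0 is the no-effect control and ±100 the full control effect; nearly all actives have a fitted effect of over 50% in size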
ATXN viability = viability counter-screen for ATXN expression inhibitors; 0.49% of 400,000 active; S2 cells (HEK-293 line with an ATXN2-luciferase reporter) viability, CellTiter-Fluor protease fluorescence, 24 h; AID 651635; Potency, µM (doses to about 56.7 µM), actives largely listed as cytotoxic; further: nearly all actives have a fitted effect of over 40% in size
RORgamma inh = blocks mouse ROR gamma transcriptional activity | Drosophila S2 Gal4-RORgamma UAS-luciferase reporter, 20 h | Potency, µM (titrated, usually from 53.6 µM), for inactives: at the top dose activity change, negative = inhibition, hits mostly inhibitors | 5.4% of 310,000 active | P51450; further: on the % scale 0 is the no-effect control and ±100 the full control effect; nearly all actives have a fitted effect of over 60% in size
Target sequence (P51450 whole entry, looked up, the tested form may be a part): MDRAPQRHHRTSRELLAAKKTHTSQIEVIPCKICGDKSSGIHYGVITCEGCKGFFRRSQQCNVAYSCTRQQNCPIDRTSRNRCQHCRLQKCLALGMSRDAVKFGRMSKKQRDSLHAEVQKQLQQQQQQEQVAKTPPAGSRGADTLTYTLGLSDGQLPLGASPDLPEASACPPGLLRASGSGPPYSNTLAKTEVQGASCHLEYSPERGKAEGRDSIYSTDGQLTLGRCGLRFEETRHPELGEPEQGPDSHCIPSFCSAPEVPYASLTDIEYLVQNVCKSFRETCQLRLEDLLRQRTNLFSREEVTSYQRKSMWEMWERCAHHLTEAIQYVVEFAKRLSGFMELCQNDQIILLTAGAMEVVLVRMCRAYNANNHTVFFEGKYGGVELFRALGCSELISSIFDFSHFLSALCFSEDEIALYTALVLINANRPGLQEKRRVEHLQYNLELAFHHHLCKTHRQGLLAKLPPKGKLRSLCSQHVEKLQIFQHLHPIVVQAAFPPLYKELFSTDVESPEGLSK
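Using a luciferase readout, inhibitors were identified by reduced reporter activity in Drosophila cells coexpressing a copper-inducible Gal4–ROR gamma fusion and UAS-driven Photinus luciferase, incubated 20 hr after 700 uM copper sulfate.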
Numbers without * were called inactive; [ ] = remark or other dose. A selection: hits, their analogues and other compounds. The true share with any hit is near 6.1%. The call rests on the fitted dose curve; in most records, active means well fitted curve in the direction sought with a large enough effect; inconclusive means small, poorly fitted or top-dose-only effect, or another doubt; inactive means no such curve, though single readings can be large; an effect the other way counts as inactive or inconclusive. Potency means the concentration at half of the fitted maximal effect.

Screening COCC(=O)Nc1cc(C(=O)N2CCN(c3ccc(Cl)cn3)CC2)c2c(c1)nc(C1CCC1)n2C returned ATXN viability inactive.
`O=C(NCc1ccco1)N1c2ccccc2Sc2ccccc21` gave HepG2 tox -22%, ATXN2 expr inh 1%, TGFb SMAD3 inh inconclusive, Gal4-VP16 FLuc 35µM*, ATXN viability inactive and RORgamma inh inconclusive.
Screening NC(=O)Nc1cc(-c2ccc(CN3CCOCC3)cc2)sc1C(N)=O returned ATXN2 expr inh 27%.
COc1ccc(-c2nc3sc(CCNC(=O)c4cc(Cl)ccc4OC)c(C)n3n2)cc1 was read as HepG2 tox -19%, ATXN2 expr inh inconclusive, TGFb SMAD3 inh -17% and ATXN viability 25µM*.
`O=c1[nH]nc(Sc2ncc([N+](=O)[O-])s2)n1-c1ccc2c(c1)OCCO2` gave ATXN2 expr inh 12µM*.
Screening O=C(O)Cn1cc(C(=O)c2ccco2)c2ccccc21 returned HepG2 tox -15%, ATXN2 expr inh 6%, TGFb SMAD3 inh 1%, Gal4-VP16 FLuc 4%[0.365 µM], ATXN viability inactive and RORgamma inh 5%.
Screening CC(C)CNC(=S)NNC(=O)c1csc2ccccc12 returned HepG2 tox -5%, ATXN2 expr inh 12%, TGFb SMAD3 inh -41%, Gal4-VP16 FLuc -13%, ATXN viability inactive and RORgamma inh -24%.
Screening Cc1ccc(S(=O)(=O)NC(C)(C)CN2CCC(Cc3ccccc3)CC2)cc1 returned HepG2 tox -26%, ATXN2 expr inh -26%, TGFb SMAD3 inh 18µM*, Gal4-VP16 FLuc 0%, ATXN viability inactive and RORgamma inh 30%.
`COc1cc2[nH]c(=S)nc(NCc3ccc(Cl)cc3)c2cc1OC` gave HepG2 tox -4%, ATXN2 expr inh -36%, TGFb SMAD3 inh -1%, Gal4-VP16 FLuc 7.1µM*, ATXN viability inactive and RORgamma inh 5µM*.
O=C(NC(=S)NCCO)c1sc2ccccc2c1Cl was read as HepG2 tox -24%, TGFb SMAD3 inh inconclusive, Gal4-VP16 FLuc -19%, ATXN viability inactive and RORgamma inh 11µM*.
Screening COc1ccc(N2CCC(CNC(=S)Nc3ccc(C)cc3C)C2)cc1 (stereo not given) returned HepG2 tox -40%, TGFb SMAD3 inh inconclusive, Gal4-VP16 FLuc inconclusive, ATXN viability inconclusive and RORgamma inh 0.63µM*.
Screening NC(Cc1ccc(F)cc1)c1csc(Nc2ccc(C(=O)c3ccccc3)cc2)n1 (stereo not given) returned HepG2 tox 13µM*, ATXN2 expr inh inconclusive and TGFb SMAD3 inh 11µM*.
Screening CCCC(=O)NC(c1ccccc1Cl)c1c(O)ccc2ccccc12 (stereo not given) returned HepG2 tox -23%, ATXN2 expr inh -4%, TGFb SMAD3 inh 0%, Gal4-VP16 FLuc -9%, ATXN viability inactive and RORgamma inh 6%[10 µM].
`CCSc1nc(-c2ccc(Cl)cc2)nc2c1Cc1c(CO)cnc(C)c1O2` gave HepG2 tox -11%, ATXN2 expr inh 4%, TGFb SMAD3 inh -9% and ATXN viability inactive.
For Cc1ccc(N/N=C(\C#N)C(=O)c2ccsc2)cc1 the results were HepG2 tox -22%, TGFb SMAD3 inh inconclusive, Gal4-VP16 FLuc 14%, ATXN viability inactive and RORgamma inh inconclusive.
`O=S(=O)(NN=Cc1cccc(Cl)c1)c1ccccc1` gave HepG2 tox 8%, ATXN2 expr inh 20%, TGFb SMAD3 inh 0% and ATXN viability inactive.
